From article PMC7862700, “An all-to-all approach to the identification of sequence-specific readers for epigenetic DNA modifications on cytosine”

What was measured:
Assay in all cases: DAPPL (digital affinity profiling via proximity ligation, sequencing); 10 mM Tris-HCl pH 7.5, 50 mM NaCl, 1 mM DTT, 4% glycerol, room temperature, 30 min; GST-TFs on glutathione beads, 16-mer random dsDNA library, 0.1% formaldehyde crosslink after washing; high values mean tight binding
Conditions in all cases: protein: recombinant; tags: N-terminal GST; dsDNA, one strand shown
FLI1 = molecular target: T1, FLI1 (Homo sapiens, UniProt Q01543 1-452)
T1 sequence: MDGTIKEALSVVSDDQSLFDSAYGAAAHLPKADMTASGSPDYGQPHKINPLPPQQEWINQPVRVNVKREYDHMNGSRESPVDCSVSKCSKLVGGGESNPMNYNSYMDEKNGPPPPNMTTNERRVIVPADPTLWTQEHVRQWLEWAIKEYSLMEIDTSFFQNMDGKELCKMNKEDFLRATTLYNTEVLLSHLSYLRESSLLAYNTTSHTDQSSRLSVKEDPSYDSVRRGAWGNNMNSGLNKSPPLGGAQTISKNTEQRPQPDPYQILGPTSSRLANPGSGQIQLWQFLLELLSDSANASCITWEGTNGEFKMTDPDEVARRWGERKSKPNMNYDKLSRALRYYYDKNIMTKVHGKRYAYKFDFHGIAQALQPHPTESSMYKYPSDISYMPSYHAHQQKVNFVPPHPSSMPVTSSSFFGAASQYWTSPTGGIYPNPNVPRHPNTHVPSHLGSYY
Summary of the method: (§1)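 After expression in yeast as GST fusions, human transcription factors were bound to glutathione beads, DNA-barcoded and mixed with a tag-only sample. The pools were incubated with 200 nmole of a 16-mer random double-stranded DNA library in Tris/NaCl/DTT/glycerol buffer (30 min, room temperature), washed and crosslinked with 0.1% formaldehyde. Proximity ligation with BsaI/T4 ligase ran for 1 h at 37 °C, before PCR amplification and sequencing on an Illumina NextSeq500. Binding signal is a hexamer's read frequency for a factor divided by its frequency for the tag-only sample.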

ELK1 = molecular target: T2, ELK1 (Homo sapiens, UniProt P19419 1-428)
T2 sequence: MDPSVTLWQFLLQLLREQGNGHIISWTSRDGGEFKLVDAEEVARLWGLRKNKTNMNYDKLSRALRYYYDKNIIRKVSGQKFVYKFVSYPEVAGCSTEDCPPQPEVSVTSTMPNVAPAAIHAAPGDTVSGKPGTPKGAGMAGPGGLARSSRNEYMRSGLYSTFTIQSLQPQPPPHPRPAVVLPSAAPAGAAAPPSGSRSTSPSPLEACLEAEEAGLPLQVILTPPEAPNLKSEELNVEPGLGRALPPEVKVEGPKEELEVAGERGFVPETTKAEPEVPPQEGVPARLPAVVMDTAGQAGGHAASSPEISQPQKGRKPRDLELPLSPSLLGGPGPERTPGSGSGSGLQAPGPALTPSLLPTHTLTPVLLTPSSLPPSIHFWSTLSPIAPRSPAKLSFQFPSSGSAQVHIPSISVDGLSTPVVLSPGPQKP
Summary of the method: as §1

GABPA = molecular target: T3, GABPA (Homo sapiens, UniProt Q06546 1-454)
T3 sequence: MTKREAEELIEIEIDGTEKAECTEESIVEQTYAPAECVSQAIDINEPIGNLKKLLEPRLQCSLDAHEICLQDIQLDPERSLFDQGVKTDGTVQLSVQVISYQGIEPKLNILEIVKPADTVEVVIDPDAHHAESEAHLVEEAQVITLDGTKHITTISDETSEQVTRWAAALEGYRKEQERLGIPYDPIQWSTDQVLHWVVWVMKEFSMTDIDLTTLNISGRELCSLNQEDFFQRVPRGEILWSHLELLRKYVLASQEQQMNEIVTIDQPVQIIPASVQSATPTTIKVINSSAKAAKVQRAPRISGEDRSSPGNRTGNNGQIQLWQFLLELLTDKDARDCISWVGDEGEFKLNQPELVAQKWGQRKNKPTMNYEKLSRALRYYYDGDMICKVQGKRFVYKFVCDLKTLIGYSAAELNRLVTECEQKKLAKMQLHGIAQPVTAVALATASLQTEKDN
Summary of the method: as §1

ERG = molecular target: T4, ERG (Homo sapiens, UniProt P11308 1-479)
T4 sequence: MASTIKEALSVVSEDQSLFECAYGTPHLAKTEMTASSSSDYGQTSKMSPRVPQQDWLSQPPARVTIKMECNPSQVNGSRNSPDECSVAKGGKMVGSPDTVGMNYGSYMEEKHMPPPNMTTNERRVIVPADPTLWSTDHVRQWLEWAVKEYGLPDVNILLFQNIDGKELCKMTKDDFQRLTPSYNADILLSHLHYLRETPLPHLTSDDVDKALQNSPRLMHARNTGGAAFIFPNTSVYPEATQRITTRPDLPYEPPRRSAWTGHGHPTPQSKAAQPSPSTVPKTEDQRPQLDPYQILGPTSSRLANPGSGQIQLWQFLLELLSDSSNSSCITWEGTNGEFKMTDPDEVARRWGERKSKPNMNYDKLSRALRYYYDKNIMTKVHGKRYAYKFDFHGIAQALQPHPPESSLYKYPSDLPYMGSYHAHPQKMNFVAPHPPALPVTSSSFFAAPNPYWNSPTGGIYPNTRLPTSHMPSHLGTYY
Summary of the method: as §1

ELF1 = ELF1 (Homo sapiens, UniProt P32519 1-619)
ELF1, sequence (P32519 whole entry): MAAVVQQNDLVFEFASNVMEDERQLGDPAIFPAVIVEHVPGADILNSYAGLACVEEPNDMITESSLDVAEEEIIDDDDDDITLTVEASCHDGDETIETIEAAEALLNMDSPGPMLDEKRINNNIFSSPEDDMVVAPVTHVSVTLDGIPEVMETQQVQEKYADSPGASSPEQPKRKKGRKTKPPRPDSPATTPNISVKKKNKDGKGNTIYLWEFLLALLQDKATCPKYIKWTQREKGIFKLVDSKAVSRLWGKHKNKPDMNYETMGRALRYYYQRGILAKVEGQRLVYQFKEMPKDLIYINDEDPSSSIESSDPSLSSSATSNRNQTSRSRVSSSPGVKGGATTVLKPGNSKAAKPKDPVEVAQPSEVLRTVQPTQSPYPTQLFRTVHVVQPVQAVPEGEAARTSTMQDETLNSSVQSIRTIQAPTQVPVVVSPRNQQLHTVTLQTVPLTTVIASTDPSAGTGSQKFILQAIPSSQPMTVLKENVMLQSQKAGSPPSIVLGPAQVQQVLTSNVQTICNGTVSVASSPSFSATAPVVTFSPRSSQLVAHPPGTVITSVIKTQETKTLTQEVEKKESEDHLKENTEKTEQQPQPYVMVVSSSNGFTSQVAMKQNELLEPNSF
Summary of the method: as §1

EHF = molecular target: T5, EHF (Homo sapiens, UniProt Q9NZC4 1-300)
T5 sequence: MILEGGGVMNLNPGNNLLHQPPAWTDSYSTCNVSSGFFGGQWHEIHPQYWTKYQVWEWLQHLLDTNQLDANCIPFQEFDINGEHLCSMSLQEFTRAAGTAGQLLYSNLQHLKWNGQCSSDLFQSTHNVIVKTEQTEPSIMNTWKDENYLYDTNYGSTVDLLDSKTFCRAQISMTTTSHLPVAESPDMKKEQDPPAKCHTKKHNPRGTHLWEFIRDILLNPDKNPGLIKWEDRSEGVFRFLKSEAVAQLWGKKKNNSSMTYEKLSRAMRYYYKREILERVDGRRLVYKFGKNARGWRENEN
Summary of the method: as §1

SPI1 = SPI1 (Homo sapiens, UniProt P17947 1-270)
Summary of the method: as §1

SPIB = SPIB (Homo sapiens, UniProt Q01892 1-262)
SPIB, sequence (Q01892 whole entry): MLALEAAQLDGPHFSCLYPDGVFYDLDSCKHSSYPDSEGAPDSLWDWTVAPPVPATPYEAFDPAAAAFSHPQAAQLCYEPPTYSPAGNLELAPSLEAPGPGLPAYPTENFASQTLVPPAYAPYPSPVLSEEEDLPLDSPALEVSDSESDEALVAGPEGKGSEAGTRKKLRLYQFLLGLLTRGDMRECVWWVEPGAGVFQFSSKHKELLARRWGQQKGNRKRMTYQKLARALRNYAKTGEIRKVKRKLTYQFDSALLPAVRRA
Summary of the method: as §1

ELK3 = molecular target: T6, ELK3 (Homo sapiens, UniProt P41970 1-407)
T6 sequence: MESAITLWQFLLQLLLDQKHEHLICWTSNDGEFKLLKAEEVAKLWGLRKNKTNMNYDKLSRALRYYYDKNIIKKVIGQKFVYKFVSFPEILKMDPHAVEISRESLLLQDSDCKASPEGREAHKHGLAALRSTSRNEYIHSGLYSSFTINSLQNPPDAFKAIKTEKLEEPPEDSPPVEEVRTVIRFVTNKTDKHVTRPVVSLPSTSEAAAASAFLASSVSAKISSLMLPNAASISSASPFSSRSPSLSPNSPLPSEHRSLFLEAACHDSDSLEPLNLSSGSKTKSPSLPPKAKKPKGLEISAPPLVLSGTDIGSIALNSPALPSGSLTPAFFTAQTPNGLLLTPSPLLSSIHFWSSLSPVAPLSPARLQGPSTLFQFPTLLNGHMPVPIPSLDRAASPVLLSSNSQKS
Summary of the method: as §1

FEV = molecular target: T7, FEV (Homo sapiens, UniProt Q99581 1-238)
T7 sequence: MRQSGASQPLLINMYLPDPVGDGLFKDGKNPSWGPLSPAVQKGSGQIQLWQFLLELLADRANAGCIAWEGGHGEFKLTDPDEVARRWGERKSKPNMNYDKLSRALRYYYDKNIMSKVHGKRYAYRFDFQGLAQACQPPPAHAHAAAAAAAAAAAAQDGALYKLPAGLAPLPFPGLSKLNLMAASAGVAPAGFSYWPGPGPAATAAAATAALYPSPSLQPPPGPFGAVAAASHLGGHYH
Summary of the method: as §1

ETV5 = ETV5 (Homo sapiens, UniProt P41161 1-510)
ETV5, sequence (P41161 whole entry): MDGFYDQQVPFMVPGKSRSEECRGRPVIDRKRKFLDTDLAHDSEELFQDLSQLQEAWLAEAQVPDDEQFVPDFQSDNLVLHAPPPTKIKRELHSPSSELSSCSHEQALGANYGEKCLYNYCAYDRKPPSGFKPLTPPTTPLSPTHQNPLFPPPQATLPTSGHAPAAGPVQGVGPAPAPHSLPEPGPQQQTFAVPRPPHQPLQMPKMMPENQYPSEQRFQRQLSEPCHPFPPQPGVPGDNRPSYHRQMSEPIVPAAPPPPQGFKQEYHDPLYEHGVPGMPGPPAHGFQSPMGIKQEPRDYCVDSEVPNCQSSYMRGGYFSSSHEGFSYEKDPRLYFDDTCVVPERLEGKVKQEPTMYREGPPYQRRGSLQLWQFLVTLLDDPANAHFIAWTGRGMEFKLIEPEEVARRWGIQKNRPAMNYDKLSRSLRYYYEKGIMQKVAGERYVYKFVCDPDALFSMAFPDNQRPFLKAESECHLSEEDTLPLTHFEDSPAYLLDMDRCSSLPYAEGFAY
Summary of the method: as §1

SPIC = molecular target: T8, SPIC (Homo sapiens, UniProt Q8N5J4 1-248)
T8 sequence: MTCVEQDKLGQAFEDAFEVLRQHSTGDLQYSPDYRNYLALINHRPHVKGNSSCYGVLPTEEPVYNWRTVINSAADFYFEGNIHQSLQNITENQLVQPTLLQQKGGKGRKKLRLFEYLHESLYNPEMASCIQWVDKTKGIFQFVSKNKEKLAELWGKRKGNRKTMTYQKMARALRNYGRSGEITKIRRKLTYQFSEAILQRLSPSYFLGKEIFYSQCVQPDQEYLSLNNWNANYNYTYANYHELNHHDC
Summary of the method: as §1

ELF4 = ELF4 (Homo sapiens, UniProt Q99607 1-663)
ELF4, sequence (Q99607 whole entry): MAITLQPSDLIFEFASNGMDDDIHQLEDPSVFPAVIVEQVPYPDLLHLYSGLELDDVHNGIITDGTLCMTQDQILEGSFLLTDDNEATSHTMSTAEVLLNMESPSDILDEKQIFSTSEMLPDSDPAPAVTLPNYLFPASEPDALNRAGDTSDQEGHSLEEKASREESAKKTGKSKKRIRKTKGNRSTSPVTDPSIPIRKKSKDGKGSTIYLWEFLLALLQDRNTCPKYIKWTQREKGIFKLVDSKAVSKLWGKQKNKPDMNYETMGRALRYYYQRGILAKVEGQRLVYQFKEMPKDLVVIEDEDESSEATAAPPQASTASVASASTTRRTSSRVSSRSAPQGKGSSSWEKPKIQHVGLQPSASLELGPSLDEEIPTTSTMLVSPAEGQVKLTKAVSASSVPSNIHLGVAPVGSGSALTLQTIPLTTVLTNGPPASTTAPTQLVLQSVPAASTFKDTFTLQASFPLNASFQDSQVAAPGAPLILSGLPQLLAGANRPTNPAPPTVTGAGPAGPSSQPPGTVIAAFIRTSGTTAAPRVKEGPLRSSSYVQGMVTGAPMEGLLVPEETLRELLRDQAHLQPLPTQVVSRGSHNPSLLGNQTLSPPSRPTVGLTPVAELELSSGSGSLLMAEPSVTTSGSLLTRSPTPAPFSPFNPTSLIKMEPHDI
Summary of the method: as §1

ELK4 = molecular target: T9, ELK4 (Homo sapiens, UniProt P28324-2 1-405)
T9 sequence: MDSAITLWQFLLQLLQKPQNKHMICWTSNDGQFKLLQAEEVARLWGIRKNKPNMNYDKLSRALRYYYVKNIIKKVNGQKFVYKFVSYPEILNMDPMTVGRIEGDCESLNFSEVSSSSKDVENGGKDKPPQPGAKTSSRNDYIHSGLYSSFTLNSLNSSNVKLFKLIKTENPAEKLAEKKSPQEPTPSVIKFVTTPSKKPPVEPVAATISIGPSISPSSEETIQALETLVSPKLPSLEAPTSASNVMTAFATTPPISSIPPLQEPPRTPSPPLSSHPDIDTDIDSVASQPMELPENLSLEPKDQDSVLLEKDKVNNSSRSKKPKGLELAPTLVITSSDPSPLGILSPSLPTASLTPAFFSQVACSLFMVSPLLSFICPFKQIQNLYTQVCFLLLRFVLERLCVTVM
Summary of the method: as §1

ETV2 = molecular target: T10, ETV2 (Homo sapiens, UniProt O00321 1-342)
T10 sequence: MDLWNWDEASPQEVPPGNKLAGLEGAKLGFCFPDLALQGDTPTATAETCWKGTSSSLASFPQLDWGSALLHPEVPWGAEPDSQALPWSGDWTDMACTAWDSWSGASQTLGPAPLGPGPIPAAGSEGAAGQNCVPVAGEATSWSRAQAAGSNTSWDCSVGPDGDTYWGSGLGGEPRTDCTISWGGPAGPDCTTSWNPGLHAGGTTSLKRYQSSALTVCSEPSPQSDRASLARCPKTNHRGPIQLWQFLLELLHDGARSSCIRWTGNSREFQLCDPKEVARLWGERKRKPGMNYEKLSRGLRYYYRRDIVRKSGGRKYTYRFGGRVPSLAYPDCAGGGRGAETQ
Summary of the method: as §1

ELF3 = molecular target: T11, ELF3 (Homo sapiens, UniProt P78545 1-371)
T11 sequence: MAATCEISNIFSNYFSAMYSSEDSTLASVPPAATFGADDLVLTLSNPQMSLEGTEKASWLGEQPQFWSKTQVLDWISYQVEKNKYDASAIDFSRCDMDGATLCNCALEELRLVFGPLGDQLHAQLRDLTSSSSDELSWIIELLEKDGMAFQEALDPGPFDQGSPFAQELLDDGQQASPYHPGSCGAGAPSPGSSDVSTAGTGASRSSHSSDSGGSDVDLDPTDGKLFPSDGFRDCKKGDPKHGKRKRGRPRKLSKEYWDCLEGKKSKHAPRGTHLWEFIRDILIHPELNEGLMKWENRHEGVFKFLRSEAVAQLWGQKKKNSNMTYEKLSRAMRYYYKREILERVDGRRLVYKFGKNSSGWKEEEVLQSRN
Summary of the method: as §1

ETV1 = ETV1 (Homo sapiens, UniProt P50549 1-477)
ETV1, sequence (P50549 whole entry): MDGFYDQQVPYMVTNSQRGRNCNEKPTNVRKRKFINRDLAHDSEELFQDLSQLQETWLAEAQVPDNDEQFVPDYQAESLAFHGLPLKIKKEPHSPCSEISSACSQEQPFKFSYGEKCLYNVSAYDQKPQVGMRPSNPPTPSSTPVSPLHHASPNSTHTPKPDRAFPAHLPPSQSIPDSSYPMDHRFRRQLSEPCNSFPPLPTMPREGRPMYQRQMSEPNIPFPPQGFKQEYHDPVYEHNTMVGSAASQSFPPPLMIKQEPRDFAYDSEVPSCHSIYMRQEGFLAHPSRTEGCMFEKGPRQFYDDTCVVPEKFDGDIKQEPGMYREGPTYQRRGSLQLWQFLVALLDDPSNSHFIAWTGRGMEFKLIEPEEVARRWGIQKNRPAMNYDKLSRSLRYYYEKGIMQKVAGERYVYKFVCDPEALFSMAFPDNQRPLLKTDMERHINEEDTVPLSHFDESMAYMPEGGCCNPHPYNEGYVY
Summary of the method: as §1

Sequence	binding signal (FLI1)	binding signal (ELK1)	binding signal (GABPA)	binding signal (ERG)	binding signal (ELF1)	binding signal (EHF)	binding signal (SPI1)	binding signal (SPIB)	binding signal (ELK3)	binding signal (FEV)	binding signal (ETV5)	binding signal (SPIC)	binding signal (ELF4)	binding signal (ELK4)	binding signal (ETV2)	binding signal (ELF3)	binding signal (ETV1)
GCCCTC	1.12 fold enrichment (6-mer frequency, TF over GST control)	1.18 fold enrichment (6-mer frequency, TF over GST control)	1.25 fold enrichment (6-mer frequency, TF over GST control)	1.11 fold enrichment (6-mer frequency, TF over GST control)	1.17 fold enrichment (6-mer frequency, TF over GST control)	1.18 fold enrichment (6-mer frequency, TF over GST control)	1.1 fold enrichment (6-mer frequency, TF over GST control)	1.18 fold enrichment (6-mer frequency, TF over GST control)	1.15 fold enrichment (6-mer frequency, TF over GST control)	1.18 fold enrichment (6-mer frequency, TF over GST control)	1.12 fold enrichment (6-mer frequency, TF over GST control)	1.26 fold enrichment (6-mer frequency, TF over GST control)	1.3 fold enrichment (6-mer frequency, TF over GST control)	1.1 fold enrichment (6-mer frequency, TF over GST control)	1.27 fold enrichment (6-mer frequency, TF over GST control)	1.18 fold enrichment (6-mer frequency, TF over GST control)	1.18 fold enrichment (6-mer frequency, TF over GST control)
CGACAC	1.18 fold enrichment (6-mer frequency, TF over GST control)	1.14 fold enrichment (6-mer frequency, TF over GST control)	1.16 fold enrichment (6-mer frequency, TF over GST control)	1.23 fold enrichment (6-mer frequency, TF over GST control)	1.24 fold enrichment (6-mer frequency, TF over GST control)	1.19 fold enrichment (6-mer frequency, TF over GST control)	1.2 fold enrichment (6-mer frequency, TF over GST control)	1.25 fold enrichment (6-mer frequency, TF over GST control)	1.14 fold enrichment (6-mer frequency, TF over GST control)	1.21 fold enrichment (6-mer frequency, TF over GST control)	1.13 fold enrichment (6-mer frequency, TF over GST control)	1.15 fold enrichment (6-mer frequency, TF over GST control)	1.21 fold enrichment (6-mer frequency, TF over GST control)	1.14 fold enrichment (6-mer frequency, TF over GST control)	1.15 fold enrichment (6-mer frequency, TF over GST control)	1.04 fold enrichment (6-mer frequency, TF over GST control)	1.16 fold enrichment (6-mer frequency, TF over GST control)
GTTGCA	1.25 fold enrichment (6-mer frequency, TF over GST control)	1.15 fold enrichment (6-mer frequency, TF over GST control)	1.16 fold enrichment (6-mer frequency, TF over GST control)	1.01 fold enrichment (6-mer frequency, TF over GST control)	1.14 fold enrichment (6-mer frequency, TF over GST control)	1.2 fold enrichment (6-mer frequency, TF over GST control)	1.15 fold enrichment (6-mer frequency, TF over GST control)	1.1 fold enrichment (6-mer frequency, TF over GST control)	1.25 fold enrichment (6-mer frequency, TF over GST control)	1.11 fold enrichment (6-mer frequency, TF over GST control)	1.16 fold enrichment (6-mer frequency, TF over GST control)	1.11 fold enrichment (6-mer frequency, TF over GST control)	1.15 fold enrichment (6-mer frequency, TF over GST control)	1.06 fold enrichment (6-mer frequency, TF over GST control)	1.06 fold enrichment (6-mer frequency, TF over GST control)	1.1 fold enrichment (6-mer frequency, TF over GST control)	1.19 fold enrichment (6-mer frequency, TF over GST control)
